Compound activity (PubChem BioAssay)
This is a sample that favours compounds with a hit; in the whole collection about 3.8% have one here.
PrP UTR inh: suppresses PrP 5' UTR mRNA reporter expression. AID 488862. 0.35% of 340,000 active. inhibition, % (no concentration beside the values). cell-based PrP 5' UTR mRNA reporter, plate reader; in the data active = inhibition above about 52%; also: 0 = median of the neutral control wells
Mtb hypoxia inh: Mtb hypoxia fluorescent reporter inhibition | M. tuberculosis hypoxia-regulated fluorescent reporter, fluorescence | fluorescence inhibition, % (no concentration beside the values) | 0.1% of 300,000 active; in the data active = fluorescence inhibition mostly above about 23%, no sharp cut-off; inactive = mostly below about 17%
Mtb FBA inh: Mtb fructose-bisphosphate aldolase inhibition | P9WQA3 | purified M. tuberculosis FBA, fluorescence read-out | inhibition, % at 1 µM | 2.3% of 360,000 active | AID 588726; in the data active = inhibition above about 27%;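 also: 0% = vehicle and 100% = reference inhibitor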
Target sequence (P9WQA3 whole entry, looked up): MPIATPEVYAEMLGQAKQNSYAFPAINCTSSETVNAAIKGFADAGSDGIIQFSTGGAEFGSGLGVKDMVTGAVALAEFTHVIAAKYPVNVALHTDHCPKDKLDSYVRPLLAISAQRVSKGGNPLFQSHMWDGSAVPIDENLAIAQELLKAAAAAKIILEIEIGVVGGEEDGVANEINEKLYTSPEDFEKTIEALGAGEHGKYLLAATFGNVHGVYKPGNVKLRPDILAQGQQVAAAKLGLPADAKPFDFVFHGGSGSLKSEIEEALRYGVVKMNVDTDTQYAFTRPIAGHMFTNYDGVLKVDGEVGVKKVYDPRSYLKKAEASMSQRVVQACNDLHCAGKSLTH
PrPC surface inh: cell surface PrPC inhibition, primary TR-FRET screen; inhibition, % at 13.8 µM; 0.43% of 370,000 active; TR-FRET read-out; AID 720596; in the data active = inhibition above about 24%; also: 0% = median of the test wells and 100% = reference compound wells
Y pestis TopoI: blocks Yersinia pestis topoisomerase I activity | 0.064% of 360,000 active | Y. pestis Topo-I cleavage product accumulation, plate reader | AID 504884 | activity, % at 10 µM; in the data active = activity above about 50%, passing the limit was not always enough
GDH-TPI inh: GDH-TPI coupled enzyme inhibition counter-screen. GDH-TPI coupled enzyme counterscreen, NADH absorbance. inhibition, % at 4.8 µM. 1.2% of 360,000 active. AID 588335; in the data active = inhibition above about 30%;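 also: 0% = DMSO wells and 100% = wells lacking the enzyme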
Starred values were filed as active, the others as inactive; . = no result given; + = active, no number.

SMILES	PrP UTR inh	Mtb hypoxia inh	Mtb FBA inh	PrPC surface inh	Y pestis TopoI	GDH-TPI inh
Cc1c(C(=O)O)sc2nc(-c3cccs3)cc(C(F)(F)F)c12	-21.8	-9.1	32.0*	5.8	14.1	20.7
CCOc1ccc2c(c1)c(N=NC(N)=S)c(O)n2C	.	11.3	-1.0	-17.2	-10.0	31.2*
CC(C)(C)c1ccc(OCCn2nc(C(=O)O)c3ccccc3c2=O)cc1	-24.7	-3.7	-0.8	5.8	71.6*	-0.7
Cc1cccn2c(=O)c3cc(S(=O)(=O)c4ccc(F)cc4)c(=N)n(Cc4ccco4)c3nc12	-4.1	3.0	116.0*	-6.1	-3.4	0.0
CCOC(=O)c1cc2c(=O)n3ccccc3nc2n(Cc2ccco2)c1=NC(=O)c1ccc(OC)cc1	-19.5	5.8	115.0*	-12.4	23.2	11.4
Cc1ccc(-c2nc(C#N)c(NCCc3ccccn3)o2)cc1	-28.4	21.5	10.0	-4.7	0.9	16.1
CC(=O)Nc1ccc2c(CSc3nncs3)cc(=O)oc2c1	-11.7	14.8	17.2	-17.2	-6.2	6.3
O=C(Nc1ccc2c(c1)CCC2)c1ccc(F)cc1	-19.0	.	116.9*	-0.5	-1.7	5.9
O=C(O)c1sc2cc(C(F)(F)F)cnc2c1-c1ccccn1	-7.1	11.2	146.2*	9.6	-5.0	11.7
O=C1/C(=C/c2ccc(C(=O)O)cc2)CCC/C1=C\c1ccc(C(=O)O)cc1	-16.8	-1.7	-3.9	-0.5	-2.9	33.3*
N#Cc1c(N2C(=O)c3ccc(C(=O)O)cc3C2=O)sc2c1CCCC2	-31.2	1.3	-1.3	-0.3	-8.7	1.5
COc1cc(OC)cc(-c2c(C#Cc3ccsc3)c3cc(Br)ccc3n2C)c1	5.2	-0.8	13.4	-6.8	0.9	8.8
COc1ccc(CC(=O)Oc2ccc(C)cc2C)cc1	-27.3	-4.9	2.2	0.0	6.5	3.2
Cc1cc(OCC(=O)NCc2ccc(S(N)(=O)=O)cc2)c2c3c(c(=O)oc2c1)CCC3	-19.9	-2.8	40.4*	-10.4	1.0	23.7
CSc1nc2c(cc1C#N)CCC2	-38.1	16.8	0.3	5.4	-2.4	2.0
O=C1N=C(N2CCOCC2)S/C1=C\c1ccc(OS(=O)(=O)c2ccccc2)cc1	-7.5	8.4	-0.3	2.0	30.3	18.2
CCCCCC1CN(C2CCCCC2)C(=O)C1CC(=O)NCc1ccc(OC)cc1 (stereo not drawn)	.	9.0	.	.	.	.
CC[C@@H]1C(c2ccccc2)=NN(c2ccc(Br)cc2)[C@H]1C(=O)N1CCOC1=O	-25.0	2.7	18.4	4.8	0.8	12.7
C=CCOc1cccc(C2C(C(=O)c3cc4ccccc4o3)=C(O)C(=O)N2c2cc(C)on2)c1 (stereo not drawn)	-18.6	-7.7	6.1	18.2	68.8*	11.6
Cc1ccc(OCC(=O)NCc2cccs2)cc1	-39.1	25.7	-1.9	-1.6	11.3	-3.5
COc1ccc(-c2cc(C(=O)c3c(N)n(C)c(=O)n(C)c3=O)c3ccccc3n2)cc1	-30.5	2.5	5.7	7.2	-5.3	35.4*
O=C1CSC(c2cn(-c3ccccc3)nc2-c2cc3ccccc3oc2=O)N1Cc1ccco1 (stereo not drawn)	-21.6	-0.8	2.1	12.0	-0.6	31.4*
CC(C)(C)c1csc(NC(=O)c2cccnc2Cl)n1	-13.1	-7.7	3.0	2.1	11.1	3.4
CCOC(=O)/C(=C/c1c[nH]c2ccccc12)NC(C)=O	-19.8	6.9	-2.1	-8.0	6.3	37.6*
COC(=O)C1=C(c2ccccc2OCc2ccccc2)CC2CCC1N2C(=O)NC1CCN(Cc2ccccc2)CC1 (stereo not drawn)	.	1.1	.	.	.	.
SMILES	PrP UTR inh	Mtb hypoxia inh	Mtb FBA inh	PrPC surface inh	Y pestis TopoI	GDH-TPI inh
Cn1nccc1C(=O)NC1CCCc2c1cnn2-c1cc(F)cc(F)c1 (stereo not drawn)	-10.1	4.8	+	7.2	4.0	7.7
CC(C)C(=O)Nc1cccc(COc2ccc(CN(Cc3ccccc3)C(=O)OC(C)(C)C)cc2)c1	-14.5	.	-0.6	2.0	53.1*	0.0
CCOC(=O)CN1C(=O)NC(c2ccccc2)C(C(=O)OC)C1C (stereo not drawn)	.	7.6	.	.	.	.
O=C(Nc1nc2ccccc2n1CCN1CCOCC1)c1ccc(Cn2cc([N+](=O)[O-])cn2)o1	-4.3	.	2.5	5.0	-0.6	47.8*
O=C1c2ccccc2NC(c2ccccc2)N1c1ccc(O)cc1 (stereo not drawn)	-10.6	4.0	4.1	2.1	-1.6	0.7
CCCSc1ccc(C2N[C@@](C)(C(=O)OC)C3C(=O)N(C)C(=O)C23)cc1 (stereo partly drawn)	.	19.5	.	.	.	.
O=c1ccc2ccc(O)cc2o1	-2.4	.	+	-2.1	2.5	14.7
COc1ccc([N+](=O)[O-])cc1-c1[nH]c(-c2ccc(C(=O)O)cc2)nc1-c1ccccc1	-11.9	7.1	3.2	-13.8	7.6	37.3*
CC(=NNc1nc(-c2cc(C)ccc2C)cs1)c1cc2c(ccc3ccccc32)oc1=O	.	-1.9	.	.	.	.
COC(=O)C1=CN(C2CC2)C=C(C(=O)OC)C1c1ccc(C(F)(F)F)cc1	-11.5	-0.5	25.0	5.3	-8.9	-1.3
Cn1c(NCc2ccco2)nc2ccccc21	-1.4	11.2	-4.4	3.4	2.5	-3.0
COc1ccc(CC2S/C(=N/N=C/c3ccccc3O)NC2=O)cc1 (stereo not drawn)	-29.9	.	-0.4	-0.6	5.9	36.7*
Cc1cc2ncn(N=Cc3ccc(-c4ccccc4)o3)c2cc1C	.	-0.1	.	.	.	.
O=[N+]([O-])c1ccc(NCc2ccc(Cl)cc2)nc1	-50.7	4.1	-3.0	-6.5	-2.8	33.8*
CCC1CCCCN1C(=O)COc1ccc2c3c(c(=O)oc2c1)CCC3 (stereo not drawn)	-23.4	19.5	23.2	6.8	0.9	9.1
CC(=C/c1ccccc1)/C=C1/SC(N2CCOCC2)=NC1=O	-43.7	-84.7	0.0	-17.6	8.0	32.0*
COc1ccc(C=NN2C(=O)CN(C(=O)c3ccccc3)C2c2ccc(OC)cc2)cc1 (stereo not drawn)	.	6.4	.	.	.	.
COc1cc(OC)cc(-c2c(C#Cc3ccsc3)c3cc(-c4ccc(OC)c(OC)c4)ccc3n2C)c1	-15.3	-1.9	19.3	0.9	-8.4	44.0*
COc1ccc(S(=O)(=O)Nc2cccc3c2OC(CN(C)C)C(C)CN(C(C)CO)C3=O)cc1 (stereo not drawn)	.	8.0	.	.	.	.
O=C(NN=Cc1c(F)c(F)c(F)c(F)c1F)c1ccc(NS(=O)(=O)c2cccs2)cc1	-9.3	8.3	-4.4	-1.6	0.3	36.1*
O=C(NCc1cc(C(F)(F)F)ccc1Cl)c1cccc2c1C(=O)c1ccc(N3CCCCC3)cc1S2(=O)=O	-11.1	15.2	4.2	-4.1	5.8	-0.5
C#CCOCCOCCOCCNc1nc(N2CCN(C(=O)C(CCCCN)n3cc(C(N)CO)nn3)CC2)nc(N2CCN(C(=O)C(C(C)CC)n3cc(C(N)Cc4ccc(O)cc4)nn3)CC2)n1 (stereo not drawn)	.	1.6	.	.	.	.
O=C(/C=C/c1ccccc1)NC(=O)c1ccccc1O	-15.0	0.9	1.4	-3.3	-5.1	3.9
CC(=NNc1nc(N2CCOCC2)nc(N2CCOCC2)n1)c1cccc([N+](=O)[O-])c1	.	-2.3	.	.	.	.
CCc1c(C)sc(NC(=O)c2cc(-c3ccc(OC)c(OC)c3)on2)c1C#N	-11.6	-0.6	-2.0	1.9	0.3	-0.6
O=C(NN=Cc1ccco1)c1ccc(OCc2ccccc2)cc1	.	-2.1	.	.	.	.
